Measurements published in the supplement of paper PMC12494721.
Structures can show the parent of a compound that is named as a salt.

Each molecule was assayed on Escherichia coli IAI1 (assay: growth (OD595) fold change vs plate DMSO controls (fold change (ratio)); higher = more growth). Conditions: incubation time: 27 h, anaerobic, 37 °C.
In short: (§1)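 Growth is calculated as fold change against the median of the DMSO control wells on each plate. Readings at 595 nm from anaerobic mGAM cultures (96-well, 27 h, 37 °C) were blank-subtracted, background-corrected with 20 µM compound solutions in water, and converted to OD by a calibration factor of 5. Fold changes above 1.5 were recorded as NA, and results are means of 2 biological replicates.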
CCN(CCO)CCCC(C)Nc1ccnc2cc(Cl)ccc12 (stereo unspecified) [Hydroxychloroquine sulfate] (20 µM) gave a growth of 0.955.
Molecule C[C@@H](O)[C@H]1C(=O)N2C(C(=O)O)=C(S[C@@H]3CN[C@H](C(=O)N(C)C)C3)[C@H](C)[C@H]12 [Meropenem] (20 µM) has a growth of 0.0127.
In the case of COc1cc(C(=O)OCCCN2CCCN(CCCOC(=O)c3cc(OC)c(OC)c(OC)c3)CC2)cc(OC)c1OC [Dilazep dihydrochloride] (20 µM), the growth is reported as 1.07.
In the case of CCOC(=O)n1ccn(C)c1=S [Carbimazole] (20 µM), the growth is reported as 1.11.
CCOC(=O)CC(=O)N1CCSC1COc1ccccc1OC (stereo unspecified) [Moguisteine] (20 µM) gave a growth of 0.997.
CN[C@@H]1[C@@H](O[C@H]2O[C@H](CO)[C@@H](N)[C@H](O)[C@H]2O)OC2C[C@@H](N)[C@@H](O[C@H]3[C@H](O)[C@@H](O)[C@H](N)C[C@@H]3N)OC2[C@@H]1O (stereo partly specified) [Apramycin] (20 µM) showed a growth of 0.982.
For Cc1c(OCC(F)(F)F)ccnc1C[S+]([O-])c1nc2ccccc2[nH]1 (stereo unspecified) [Lansoprazole] (20 µM), the growth was 1.06.
Cn1c(=O)cc(N2CCC[C@@H](N)C2)n(Cc2ccccc2C#N)c1=O [Alogliptin benzoate] (20 µM) showed a growth of 0.955.
Nc1nc(F)nc2c1ncn2[C@@H]1O[C@H](CO)[C@@H](O)[C@@H]1O [Fludarabine] (20 µM) gave a growth of 0.524.
CCN(Cc1ccncc1)C(=O)C(CO)c1ccccc1 (stereo unspecified) [Tropicamide] (20 µM) gave a growth of 1.01.
Molecule CNC1(C)C2CCC(C2)C1(C)C (stereo unspecified) [Mecamylamine hydrochloride] (20 µM) has a growth of 1.06.
For CC1=NN(c2ccccc2)C(=O)C1 [Edaravone] (20 µM), the growth was 1.03.
In the case of Nc1ccn([C@@H]2O[C@H](CO)[C@@H](O)C2(F)F)c(=O)n1 [Gemcitabine] (20 µM), the growth is reported as 0.338.
Molecule CCCC(CCC)C(=O)O[C@H]1C[C@H]2CC[C@@H](C1)[N+]2(C)C [Anisotropine Methylbromide] (20 µM) has a growth of 1.07.
COc1c(N2CCNC(C)C2)c(F)cc2c(=O)c(C(=O)O)cn(C3CC3)c12 (stereo unspecified) [Gatifloxacin] (20 µM) gave a growth of 0.0496.
For OC(CNCC(O)C1CCc2cc(F)ccc2O1)C1CCc2cc(F)ccc2O1 (stereo unspecified) [Nebivolol hydrochloride] (20 µM), the growth was 0.992.
Work on COc1ccccc1O [Guaiacol] (20 µM) yielded a growth of 1.
COc1ccc(CC2c3cc(OC)c(OC)cc3CC[N+]2(C)CCC(=O)OCCCCCOC(=O)CC[N+]2(C)CCc3cc(OC)c(OC)cc3C2Cc2ccc(OC)c(OC)c2)cc1OC (stereo unspecified) [Atracurium besylate] (20 µM) was tested, and the growth was 1.13.
O=C(O)Cc1cc(I)c(Oc2ccc(O)c(I)c2)c(I)c1 [Tiratricol] (20 µM) was tested, and the growth was 1.07.
Work on COc1cc(/C=C/C(=O)N2CCN(CC(=O)N3CCCC3)CC2)cc(OC)c1OC [Cinepazide maleate] (20 µM) yielded a growth of 1.06.
In the case of C[C@H](CCC(=O)O)[C@H]1CC[C@H]2[C@@H]3C(=O)C[C@@H]4CC(=O)CC[C@]4(C)[C@H]3CC(=O)[C@]12C [Dehydrocholic acid] (20 µM), the growth is reported as 0.968.
Work on CN1CCOC(c2ccccc2)c2ccccc2C1 (stereo unspecified) [Nefopam hydrochloride] (20 µM) yielded a growth of 1.
CCOc1ccc(NC(N)=O)cc1 [(4-Ethoxyphenyl)urea] (50 µM) showed a growth of 0.949.
In the case of CCCCOc1ccc(CC(=O)NO)cc1 [Bufexamac] (20 µM), the growth is reported as 0.929.
Molecule CCOc1ccc2ccccc2c1C(=O)N[C@@H]1C(=O)N2[C@@H]1SC(C)(C)[C@@H]2C(=O)O [Nafcillin sodium salt monohydrate] (20 µM) has a growth of 0.973.
Molecule c1ccc2cc3c(ccc4ccccc43)cc2c1 [Benz[a]anthracene] (20 µM) has a growth of 0.981.
In the case of CC(C)NC[C@H](O)COc1cccc2ccccc12 [(S)-(-)-Propranolol hydrochloride] (20 µM), the growth is reported as 1.03.

The molecules below were run on Klebsiella aerogenes DSM 30053 in the same assay as above. Conditions: incubation time: 27 h, anaerobic, 37 °C.
In short: as §1
OC[C@H]1O[C@@H](O[C@H]2[C@H](O)[C@@H](O)[C@H](O)O[C@@H]2CO)[C@H](O)[C@@H](O)[C@H]1O [Lactose] (50 µM) gave a growth of 1.05.
In the case of C[C@@]12CC[C@@H]3[C@@](CC[C@H]4[C@@]3(C)CCC[C@@]4(C)C(=O)O)(CC1=O)C2 [Iso-Steviol] (50 µM), the growth is reported as 1.03.
CCCCOc1ccc(C(=O)CCN2CCCCC2)cc1 [Dyclonine hydrochloride] (20 µM) was tested, and the growth was 0.966.
In the case of CN(C)c1nc(N(C)C)nc(N(C)C)n1 [Altretamine] (20 µM), the growth is reported as 0.993.
Work on c1ccc(CNc2ncnc3nc[nH]c23)cc1 [Aminopurine, 6-benzyl] (20 µM) yielded a growth of 0.971.
Work on OCCN1CCN(CC/C=C2/c3ccccc3Sc3ccc(C(F)(F)F)cc32)CC1 [Flupentixol dihydrochloride cis-(Z)] (20 µM) yielded a growth of 0.968.
Work on Cc1onc(-c2ccccc2)c1C(=O)N[C@@H]1C(=O)N2[C@@H]1SC(C)(C)[C@@H]2C(=O)O [Oxacillin sodium] (20 µM) yielded a growth of 1.01.
Cc1ccc(Cl)c(Nc2ccccc2C(=O)O)c1Cl [Meclofenamic acid sodium salt monohydrate] (20 µM) was tested, and the growth was 1.16.
For Clc1ccc(C(Cn2ccnc2)OCc2c(Cl)cccc2Cl)c(Cl)c1 (stereo unspecified) [Isoconazole] (20 µM), the growth was 0.862.
NNc1nncc2ccccc12 [Hydralazine hydrochloride] (20 µM) was tested, and the growth was 1.
O=C(O)CCC(=O)c1ccc(-c2ccccc2)cc1 [Fenbufen] (20 µM) gave a growth of 0.996.
C[C@]12CCC(=O)C=C1C=C[C@@H]1[C@@H]2CC[C@@]2(C)[C@H]1CC[C@@]21CCC(=O)O1 [Canrenone] (20 µM) showed a growth of 1.01.
Work on CCN(CCO)CCCC(C)Nc1ccnc2cc(Cl)ccc12 (stereo unspecified) [Hydroxychloroquine sulfate] (20 µM) yielded a growth of 0.95.
C[C@@H](O)[C@H]1C(=O)N2C(C(=O)O)=C(S[C@@H]3CN[C@H](C(=O)N(C)C)C3)[C@H](C)[C@H]12 [Meropenem] (20 µM) gave a growth of 0.316.
COc1cc(C(=O)OCCCN2CCCN(CCCOC(=O)c3cc(OC)c(OC)c(OC)c3)CC2)cc(OC)c1OC [Dilazep dihydrochloride] (20 µM) showed a growth of 0.99.
With CCOC(=O)n1ccn(C)c1=S [Carbimazole] (20 µM) the growth was 0.979.
For CCOC(=O)CC(=O)N1CCSC1COc1ccccc1OC (stereo unspecified) [Moguisteine] (20 µM), the growth was 1.02.
CN[C@@H]1[C@@H](O[C@H]2O[C@H](CO)[C@@H](N)[C@H](O)[C@H]2O)OC2C[C@@H](N)[C@@H](O[C@H]3[C@H](O)[C@@H](O)[C@H](N)C[C@@H]3N)OC2[C@@H]1O (stereo partly specified) [Apramycin] (20 µM) gave a growth of 0.996.
In the case of Cc1c(OCC(F)(F)F)ccnc1C[S+]([O-])c1nc2ccccc2[nH]1 (stereo unspecified) [Lansoprazole] (20 µM), the growth is reported as 1.01.
Molecule Cn1c(=O)cc(N2CCC[C@@H](N)C2)n(Cc2ccccc2C#N)c1=O [Alogliptin benzoate] (20 µM) has a growth of 1.09.
In the case of Nc1nc(F)nc2c1ncn2[C@@H]1O[C@H](CO)[C@@H](O)[C@@H]1O [Fludarabine] (20 µM), the growth is reported as 0.982.
Molecule CCN(Cc1ccncc1)C(=O)C(CO)c1ccccc1 (stereo unspecified) [Tropicamide] (20 µM) has a growth of 1.04.
In the case of CNC1(C)C2CCC(C2)C1(C)C (stereo unspecified) [Mecamylamine hydrochloride] (20 µM), the growth is reported as 1.02.
Molecule CC1=NN(c2ccccc2)C(=O)C1 [Edaravone] (20 µM) has a growth of 1.02.
Molecule Nc1ccn([C@@H]2O[C@H](CO)[C@@H](O)C2(F)F)c(=O)n1 [Gemcitabine] (20 µM) has a growth of 0.294.
Work on CCCC(CCC)C(=O)O[C@H]1C[C@H]2CC[C@@H](C1)[N+]2(C)C [Anisotropine Methylbromide] (20 µM) yielded a growth of 0.99.
With COc1c(N2CCNC(C)C2)c(F)cc2c(=O)c(C(=O)O)cn(C3CC3)c12 (stereo unspecified) [Gatifloxacin] (20 µM) the growth was 0.235.
OC(CNCC(O)C1CCc2cc(F)ccc2O1)C1CCc2cc(F)ccc2O1 (stereo unspecified) [Nebivolol hydrochloride] (20 µM) showed a growth of 0.992.
Molecule COc1ccccc1O [Guaiacol] (20 µM) has a growth of 1.
COc1ccc(CC2c3cc(OC)c(OC)cc3CC[N+]2(C)CCC(=O)OCCCCCOC(=O)CC[N+]2(C)CCc3cc(OC)c(OC)cc3C2Cc2ccc(OC)c(OC)c2)cc1OC (stereo unspecified) [Atracurium besylate] (20 µM) was tested, and the growth was 0.964.
Work on O=C(O)Cc1cc(I)c(Oc2ccc(O)c(I)c2)c(I)c1 [Tiratricol] (20 µM) yielded a growth of 1.04.
For COc1cc(/C=C/C(=O)N2CCN(CC(=O)N3CCCC3)CC2)cc(OC)c1OC [Cinepazide maleate] (20 µM), the growth was 1.02.
Molecule C[C@H](CCC(=O)O)[C@H]1CC[C@H]2[C@@H]3C(=O)C[C@@H]4CC(=O)CC[C@]4(C)[C@H]3CC(=O)[C@]12C [Dehydrocholic acid] (20 µM) has a growth of 0.94.
Molecule CN1CCOC(c2ccccc2)c2ccccc2C1 (stereo unspecified) [Nefopam hydrochloride] (20 µM) has a growth of 0.963.
Work on CCOc1ccc(NC(N)=O)cc1 [(4-Ethoxyphenyl)urea] (50 µM) yielded a growth of 0.994.
In the case of CCCCOc1ccc(CC(=O)NO)cc1 [Bufexamac] (20 µM), the growth is reported as 0.846.
CCOc1ccc2ccccc2c1C(=O)N[C@@H]1C(=O)N2[C@@H]1SC(C)(C)[C@@H]2C(=O)O [Nafcillin sodium salt monohydrate] (20 µM) was tested, and the growth was 1.01.
For c1ccc2cc3c(ccc4ccccc43)cc2c1 [Benz[a]anthracene] (20 µM), the growth was 1.02.
CC(C)NC[C@H](O)COc1cccc2ccccc12 [(S)-(-)-Propranolol hydrochloride] (20 µM) showed a growth of 1.07.
